# Test results as given in PubChem BioAssay (Tox21).
# Several values for one entry are separate records, joined by “and”; a condition that tells them apart may be missing. Identical values can stand only once. Inconclusive results are not listed. A call without a number means that no potency is given here. More than one record can exist for a structure, and the calls need not agree. Activity calls are given as the source filed them. Unless noted, the call rests on the fitted dose curve.
# Legend:
# [1] = Nuclear factor erythroid 2-related factor 2/antioxidant responsive element (Nrf2/ARE) small molecule agonists: qHTS cell viability counter screen in human keratinocytes (AID 1919968; active means well fitted curve in the direction sought with a large enough effect in the repeat runs; an effect the other way counts as inactive or inconclusive; further: nearly all actives have a fitted effect of over 55% in size)
# Procedure, shortened: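 Measured as CellTiter-Fluor fluorescence, this readout tracks cytotoxicity in the same wells as the ARE-luciferase screen. HaCaT reporter cells (1,500/well) received compounds after a 5 h pre-incubation and were exposed for 23 h.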
# [2] = Nuclear factor erythroid 2-related factor 2/antioxidant responsive element (Nrf2/ARE) small molecule agonists: luciferase reporter gene qHTS assay in human keratinocytes (AID 1919969); further: nearly all actives have a fitted effect of over 35% in size; further: potency means the concentration at half of the fitted maximal effect
# [3] = target: Gonadotropin-releasing hormone receptor (Homo sapiens) (UniProt P30968); experiment: Human gonadotropin-releasing hormone receptor (GnRHR) small molecule agonists, calcium flux assay in GnRHR-HEK293 cells (AID 1920063); further: nearly all actives have a fitted effect of over 35% in size
# Sequence of Gonadotropin-releasing hormone receptor (Homo sapiens) (P30968 whole entry, looked up): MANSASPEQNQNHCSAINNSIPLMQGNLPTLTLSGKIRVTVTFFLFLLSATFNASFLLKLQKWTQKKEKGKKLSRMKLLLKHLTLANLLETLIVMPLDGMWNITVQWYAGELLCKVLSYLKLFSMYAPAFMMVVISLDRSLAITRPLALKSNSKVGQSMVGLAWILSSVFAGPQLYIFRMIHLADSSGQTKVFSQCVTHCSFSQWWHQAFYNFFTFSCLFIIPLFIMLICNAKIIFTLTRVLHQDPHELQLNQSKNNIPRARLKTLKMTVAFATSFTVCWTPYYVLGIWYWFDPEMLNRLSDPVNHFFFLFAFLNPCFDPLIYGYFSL
# Procedure, shortened: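 Fluorescence kinetics (480 nm excitation, 540 nm emission; 3 min, 1 s steps) report calcium mobilisation in human GnRHR-HEK293 cells in agonist mode. Dye incubation: 1 h, 37 C.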
# [4] = target: KiSS-1 receptor (Homo sapiens) (UniProt Q969F8); experiment: Human kisspeptin (KISS1R) small molecule agonists, calcium flux assay in KISS1R-HEK293 cells (AID 1920064; active means well fitted curve in the direction sought with a large enough effect in the repeat runs; an effect the other way counts as inactive or inconclusive)
# Sequence of KiSS-1 receptor (Homo sapiens) (Q969F8 whole entry, looked up): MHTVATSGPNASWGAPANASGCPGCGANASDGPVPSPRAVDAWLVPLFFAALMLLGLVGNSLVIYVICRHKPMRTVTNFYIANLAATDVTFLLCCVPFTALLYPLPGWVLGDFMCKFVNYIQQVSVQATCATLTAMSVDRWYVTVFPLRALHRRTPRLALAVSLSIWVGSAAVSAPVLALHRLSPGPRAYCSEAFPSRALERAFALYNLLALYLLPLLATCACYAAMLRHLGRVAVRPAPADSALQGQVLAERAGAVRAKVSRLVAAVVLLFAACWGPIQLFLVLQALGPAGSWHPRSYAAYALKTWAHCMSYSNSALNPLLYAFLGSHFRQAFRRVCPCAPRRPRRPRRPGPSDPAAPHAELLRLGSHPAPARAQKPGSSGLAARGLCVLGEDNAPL
# Procedure, shortened: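 Measures KISS1R agonism through calcium-sensitive dye fluorescence in stably transfected HEK293 cells, read for 3 min after pin-tool compound delivery; 15-point titrations in triplicate.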
# [5] = G protein-coupled receptor (GPCR) small molecule agonists, calcium flux assay: HEK293 wild type cell line counter screen (AID 1920065)
# Procedure, shortened: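 Readout: fluorescence at 480 nm excitation/540 nm emission, sampled at 1 s intervals for 3 min. Cells had been cultured 18 h, then dye-loaded 1 h at 37 C before compound or ATP addition.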
# [6] = p53 small molecule agonists, cell-based qHTS assay with human liver microsomes: qHTS cell viability counter screen (AID 1963579); further: nearly all actives have a fitted effect of over 45% in size; further: potency means the concentration at half of the fitted maximal effect
# Procedure, shortened: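 Cytotoxicity counter screen: p53RE-bla, 4,000 cells/well; 5 h settle, 37 C/5% CO2; cpd + HLM 0.5 mg/mL + NADPH 0.5 mg/mL (final); 16 h, 37 C; CellTiter-Glo, 30 min RT, luminescence.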
# [7] = p53 small molecule agonists, cell-based qHTS assay with rat liver microsomes: qHTS cell viability counter screen (AID 1963580); further: nearly all actives have a fitted effect of over 45% in size; further: potency means the concentration at half of the fitted maximal effect
# Procedure, shortened: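 In HCT-116 cells carrying a p53 response element-bla reporter, compounds were metabolically activated in situ by rat liver microsomes with NADPH over 16 h. Cell ATP content then served as the cytotoxicity measure.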
# [8] = p53 small molecule agonists, cell-based qHTS assay: qHTS cell viability counter screen (AID 1963581); further: nearly all actives have a fitted effect of over 45% in size
# Procedure, shortened: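 In the same plates used for the p53 bla reporter, HCT-116 cells given compounds for 16 h at 37 C received CellTiter-Glo; luminescence was recorded 30 min later at room temperature.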
# [9] = target: 5-hydroxytryptamine receptor 2A (Homo sapiens) (UniProt P28223); experiment: 5-hydroxytryptamine receptor 2A (HTR2A) small molecule antagonists, cell-based qHTS assay (AID 1963586); further: nearly all actives have a fitted effect of over 45% in size
# Sequence of 5-hydroxytryptamine receptor 2A (Homo sapiens) (P28223 whole entry, looked up): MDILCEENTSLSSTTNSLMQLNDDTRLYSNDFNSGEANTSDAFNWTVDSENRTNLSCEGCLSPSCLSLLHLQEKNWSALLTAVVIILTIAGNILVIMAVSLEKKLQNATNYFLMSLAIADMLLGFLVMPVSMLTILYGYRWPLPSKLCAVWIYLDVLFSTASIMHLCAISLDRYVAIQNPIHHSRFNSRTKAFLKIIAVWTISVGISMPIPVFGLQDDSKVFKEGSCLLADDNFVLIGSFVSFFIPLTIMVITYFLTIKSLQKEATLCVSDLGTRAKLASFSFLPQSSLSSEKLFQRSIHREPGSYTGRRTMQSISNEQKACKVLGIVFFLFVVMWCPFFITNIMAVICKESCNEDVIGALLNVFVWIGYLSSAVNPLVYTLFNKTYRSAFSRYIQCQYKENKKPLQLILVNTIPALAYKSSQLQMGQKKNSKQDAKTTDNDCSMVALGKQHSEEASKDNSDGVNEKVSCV
# Procedure, shortened: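 Antagonist-mode intracellular calcium assay: DOI (4 nM) added after 5 min compound pre-incubation at room temperature to dye-loaded HTR2A-CHO cells. Fluorescence followed for 3 min, sampled every second.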
# [10] = target: 5-hydroxytryptamine receptor 2A (Homo sapiens) (UniProt P28223); experiment: 5-hydroxytryptamine receptor 2A (HTR2A) small molecule agonists, cell-based qHTS assay (AID 1963587); further: nearly all actives have a fitted effect of over 30% in size
# Procedure, shortened: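 HTR2A-CHO cells, plated 18 h at 37 C/5% CO2, dye-loaded 1 h at 37 C; compounds in DMSO added by pin tool (agonist mode). Intracellular calcium flux read as kinetic fluorescence on FDSS over 2 min at 1 s intervals.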
# [11] = target: Muscarinic acetylcholine receptor M1 (Homo sapiens) (UniProt P11229); experiment: Cholinergic receptor muscarinic 1 (CHRM1) small molecule antagonists, cell-based qHTS assay (AID 1963588); further: nearly all actives have a fitted effect of over 40% in size; further: potency means the concentration at half of the fitted maximal effect
# Sequence of Muscarinic acetylcholine receptor M1 (Homo sapiens) (P11229 whole entry, looked up): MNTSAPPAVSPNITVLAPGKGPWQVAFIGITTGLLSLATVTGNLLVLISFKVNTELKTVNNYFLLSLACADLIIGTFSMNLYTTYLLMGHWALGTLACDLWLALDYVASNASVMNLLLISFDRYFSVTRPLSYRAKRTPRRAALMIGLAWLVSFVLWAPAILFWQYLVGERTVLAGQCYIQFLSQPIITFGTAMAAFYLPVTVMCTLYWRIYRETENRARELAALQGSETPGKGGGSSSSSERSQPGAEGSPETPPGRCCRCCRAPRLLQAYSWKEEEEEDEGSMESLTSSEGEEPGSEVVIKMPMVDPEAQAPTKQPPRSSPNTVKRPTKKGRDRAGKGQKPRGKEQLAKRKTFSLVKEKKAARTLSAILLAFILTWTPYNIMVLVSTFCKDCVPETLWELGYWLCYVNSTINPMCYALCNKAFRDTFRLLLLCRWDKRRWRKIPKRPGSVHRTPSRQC
# Procedure, shortened: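 CHRM1-CHO calcium-flux assay, antagonist mode. Cells were seeded 18 h, dye-loaded 1 h at 37 C and given compound for 5 min at RT, then acetylcholine was added at 50nM. FDSS fluorescence was read 3 min; 15 concentrations, three runs.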
# [12] = target: Muscarinic acetylcholine receptor M1 (Homo sapiens) (UniProt P11229); experiment: Cholinergic receptor muscarinic 1 (CHRM1) small molecule agonists, cell-based qHTS assay (AID 1963589); further: nearly all actives have a fitted effect of over 35% in size
# Procedure, shortened: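 Each compound was tested at 15 concentrations across three independent runs on dye-loaded CHO cells stably expressing human CHRM1, reading intracellular calcium fluorescence kinetically at 1 sec intervals.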
# [13] = cAMP Responsive Elements (CRE) small molecule agonists, cell-based qHTS assay (AID 1963590)
# Procedure, shortened: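 Cell line: CRE-bla HEK 293T; medium DMEM/10% dialyzed FBS/0.1 mM NEAA/1 mM pyruvate/25 mM HEPES; 3 h compound exposure; beta-lactamase FRET readout after 2 h substrate loading at RT.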
# [14] = cAMP Responsive Elements (CRE) small molecule antagonists, cell-based qHTS assay (AID 1963591; active means well fitted inhibition curve with a large enough effect in the signal ratio in the repeat runs, not every such curve was filed as active; the % refers to the signal ratio)
# Procedure, shortened: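 Inhibition of NKH477-driven (0.25 uM final) CRE-beta-lactamase signal in HEK293T cells, 3 h compound exposure at 37 °C, detected by FRET substrate fluorescence.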
# [15] = target: Beta-2 adrenergic receptor (Homo sapiens) (UniProt P07550); experiment: Adrenergic beta2 receptor (ADRB2) small molecule antagonists, cell-based qHTS assay (AID 1963592); further: series mostly up to about 92 µM; nearly all actives have a fitted effect of over 50% in size
# Sequence of Beta-2 adrenergic receptor (Homo sapiens) (P07550 whole entry, looked up): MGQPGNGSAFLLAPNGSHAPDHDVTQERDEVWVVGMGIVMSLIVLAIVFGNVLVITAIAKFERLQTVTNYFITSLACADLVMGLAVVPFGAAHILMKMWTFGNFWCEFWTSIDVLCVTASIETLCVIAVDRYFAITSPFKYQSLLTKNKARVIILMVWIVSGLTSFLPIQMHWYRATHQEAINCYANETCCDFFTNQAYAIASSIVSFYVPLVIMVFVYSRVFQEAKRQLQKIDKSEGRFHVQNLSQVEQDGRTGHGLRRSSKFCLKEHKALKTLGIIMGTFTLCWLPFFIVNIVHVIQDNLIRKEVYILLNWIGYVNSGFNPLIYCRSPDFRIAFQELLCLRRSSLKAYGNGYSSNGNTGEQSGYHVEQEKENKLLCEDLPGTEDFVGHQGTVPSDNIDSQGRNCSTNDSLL
# Procedure, shortened: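 Cells (CHO, stable ADRB2 overexpression) incubated 18-20hr at 37C; compounds added from DMSO; agonist mix (1nM isoproterenol, 100uM IBMX, 25uM Ro-20-1724) added; 0.5hr RT; d2-cAMP and anti-cAMP-cryptate added; 1hr RT; 665/615 nm read.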
# [16] = target: Beta-2 adrenergic receptor (Homo sapiens) (UniProt P07550); experiment: Adrenergic beta2 receptor (ADRB2) small molecule agonists, cell-based qHTS assay (AID 1963593);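 further: CHO cells stably overexpressing human ADRB2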
# Procedure, shortened: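 CHO cells stably over-expressing ADRB2 were plated overnight at 37C, then dosed with compounds plus a stimulation mix containing 100uM IBMX and 25uM Ro-20-1724 for 0.5hr at room temperature. cAMP was measured by HTRF competition, 1hr.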
# [17] = target: D(2) dopamine receptor (Homo sapiens) (UniProt P14416); experiment: Dopamine D2 receptor (DRD2) small molecule agonists, cell-based qHTS assay (AID 1963594); further: nearly all actives have a fitted effect of over 35% in size
# Sequence of D(2) dopamine receptor (Homo sapiens) (P14416 whole entry, looked up): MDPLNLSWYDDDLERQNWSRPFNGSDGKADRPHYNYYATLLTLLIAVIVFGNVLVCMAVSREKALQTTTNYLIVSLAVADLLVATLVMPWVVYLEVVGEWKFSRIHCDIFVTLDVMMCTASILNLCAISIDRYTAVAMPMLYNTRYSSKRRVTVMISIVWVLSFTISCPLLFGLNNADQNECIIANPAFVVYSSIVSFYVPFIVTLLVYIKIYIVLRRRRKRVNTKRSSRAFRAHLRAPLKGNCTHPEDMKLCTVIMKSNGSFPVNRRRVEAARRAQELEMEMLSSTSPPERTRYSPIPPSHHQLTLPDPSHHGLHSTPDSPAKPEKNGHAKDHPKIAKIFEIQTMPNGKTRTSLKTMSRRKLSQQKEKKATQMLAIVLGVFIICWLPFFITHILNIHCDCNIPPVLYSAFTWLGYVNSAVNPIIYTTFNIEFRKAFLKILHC
# Procedure, shortened: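 HEK293 cells stably expressing DRD2 were cultured 24 h at 37 C, then given Ro20-1724 (0.1 mM final) and compounds for 10 min at room temperature. NKH477 (200nM) was then added for 30 min. cAMP was read by HTRF.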
# [18] = target: D(2) dopamine receptor (Homo sapiens) (UniProt P14416); experiment: Dopamine D2 receptor (DRD2) small molecule antagonists, cell-based qHTS assay (AID 1963595; active means well fitted inhibition curve with a large enough effect in the signal ratio in the repeat runs, with a control signal flat; the % refers to the signal ratio)
# Procedure, shortened: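 HTRF cAMP read-out at 665 and 620 nm emission (340 nm excitation). Antagonist mode: compounds were tested against 12 nM quinpirole in DRD2-HEK293 cells, with 200 nM NKH477 raising cAMP and 0.1 mM Ro20-1724 blocking its breakdown.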
SMILES,Potency [1],Potency [2],Potency [3],Potency [4],Potency [5],Potency [6],Potency [7],Potency [8],Potency [9],Potency [10],Potency [11],Potency [12],Potency [13],Potency [14],Potency [15],Potency [16],Potency [17],Potency [18]
Cc1ccc(N)cc1Cl,inactive,inactive,inactive,inactive,inactive,inactive,inactive,inactive,inactive,inactive,inactive,inactive,inactive,inactive,inactive,inactive,inactive,inactive
Cc1[nH]c(=O)n(C(C)(C)C)c(=O)c1Cl,inactive,inactive,inactive,inactive,inactive,inactive,inactive,inactive,inactive,,inactive,inactive,inactive,inactive,inactive,,inactive,inactive
CC[n+]1ccccc1,inactive,inactive,inactive,inactive,inactive,inactive,inactive,inactive,,inactive,inactive,inactive,inactive,,inactive,inactive,inactive,
CC[N+]1(C)CCCC1,inactive,70.3 µM (active) and inactive,inactive,inactive,inactive,41.8 µM (active) and inactive,inactive,inactive,inactive,,inactive,inactive,inactive,inactive,inactive,,inactive,inactive
O=C(O)Cc1ccccc1,inactive,inactive,inactive,inactive,inactive,inactive,inactive,inactive,inactive,inactive,266 nM (active) and inactive,inactive,inactive,inactive,inactive,,inactive,inactive
Oc1cc(Cl)c(Cl)cc1Cl,inactive,inactive,inactive,inactive,inactive,inactive,40.5 µM (active) and inactive,inactive,inactive,inactive,inactive,inactive,,inactive,inactive,,inactive,inactive
COc1ccccc1N,inactive,61.1 µM (active) and inactive,inactive,inactive,inactive,inactive,inactive,inactive,,,,,inactive,inactive,inactive,inactive,inactive,inactive
Nc1ccc(N)cc1,inactive,61.1 µM (active) and 18.8 µM (active) and inactive,inactive,inactive,inactive,inactive,inactive,inactive,inactive,inactive,,inactive,inactive,inactive,,inactive,inactive,inactive
CN1C(=O)CCS(=O)(=O)C1c1ccc(Cl)cc1 (stereo not given),inactive,inactive,inactive,inactive,inactive,inactive,inactive,inactive,inactive,inactive,inactive,inactive,inactive,inactive,inactive,inactive,inactive,inactive
CCCC[n+]1ccccc1,inactive,inactive,inactive,inactive,inactive,inactive,inactive,inactive,,,inactive,,inactive,inactive,inactive,inactive,inactive,inactive
COP(=O)(OC)OC=C(Cl)Cl,inactive,55 µM (active) and inactive,inactive,inactive,inactive,inactive,412 nM (active) and inactive,inactive,,,,,inactive,inactive,inactive,inactive,inactive,
C[C@]12C=CC3=C4CCC(=O)C=C4CC[C@H]3[C@@H]1CC[C@@H]2O,inactive,27.1 µM (active) and 58 µM (active),inactive,inactive,inactive,inactive,inactive,inactive,,,,,,,,inactive,inactive,inactive
Cc1cc(Cl)ccc1N,inactive,inactive,inactive,inactive,inactive,inactive,inactive,inactive,inactive,inactive,inactive,inactive,inactive,inactive,inactive,inactive,,inactive
O=Cc1cccc(Oc2ccccc2)c1,inactive,inactive,inactive,inactive,inactive,inactive,inactive,inactive,inactive,inactive,inactive,,inactive,inactive,inactive,inactive,inactive,inactive
Nc1ncn[nH]1,inactive,inactive,inactive,inactive,inactive,inactive,inactive,inactive,inactive,,inactive,inactive,,inactive,inactive,inactive,inactive,inactive
